# Assay results: PubChem BioAssay (NCATS)
# Calls of active or inactive are those of the source. How the calls were made is not given here.
# System: HIV-1 nucleocapsid protein NCp7 (binding to TG oligonucleotide)
# Test: HIV Nucleocapsid (AID 346);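 further: potency is for inhibitors that block NC binding and lower polarization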
# Settings: HIV-1 NC / fluorescein-TGTGTGTG probe, fluorescence polarization
# In short: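 Reagents dispensed (10 nM TG4xF, 100 nM HIV-1 NC), plates spun, compounds pin-transferred, then incubated 1 hr at room temperature before FP imaging. Buffer: Hepes pH 7.5, 250mM NaCl, 1uM ZnCl2, 100 uM TCEP, 5 mM 2-mercaptoethanol.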
# Potency means the concentration at half of the fitted maximal effect.
row,SMILES,Potency
1,O=S(=O)(c1ccccc1)N1CCC2(CCCN(Cc3nccs3)C2)CC1,> 20 µM (inactive)
2,CC(=O)NCCNc1nc(-c2cccc(C#N)c2)nc2ccccc12,> 20 µM (inactive)
3,COCC(=O)N1CCC2(CCN(Cc3ccncc3)CC2)CC1,> 20 µM (inactive)
4,Cc1ccccc1-c1cc(NCCN2CCOCC2)ncn1,> 20 µM (inactive)
5,COc1ccccc1CNc1cc(-c2ccccc2Cl)ncn1,> 20 µM (inactive)
6,c1nc(NC2CC2)c2cc(-c3ccoc3)ccc2n1,> 20 µM (inactive)
7,Cc1cnc(CNc2cc(-c3ccccc3C)ncn2)cn1,> 20 µM (inactive)
8,O=c1c(-c2ccccc2)nc2cnc(N3CCOCC3)nc2n1Cc1ccc(F)cc1,> 20 µM (inactive)
9,O=C(c1cccc(F)c1)N1CCC2(CC1)CCN(c1ncccn1)CC2,> 20 µM (inactive)
10,Cc1nc2cnc(N(C)C)nc2n(CCC#N)c1=O,> 20 µM (inactive)
11,COCCn1c(=O)c(C)nc2cnc(Oc3ccccc3)nc21,> 20 µM (inactive)
12,Cc1noc(C)c1-c1cc(Nc2ccccc2)ncn1,> 20 µM (inactive)
13,CN(C)c1ncc2nc(-c3cccs3)c(=O)n(Cc3cccs3)c2n1,> 4 µM (inactive)
14,COc1ccc2[nH]cc(CCNc3nc(-c4ccccc4OC)nc4ccccc34)c2c1,> 20 µM (inactive)
15,COCC(=O)N1CCC2(CC1)CN(C(c1ccccc1)c1ccccc1)C2,> 20 µM (inactive)
16,CCNc1ncc2nc(CCc3ccccc3)c(=O)n(-c3ccccc3)c2n1,> 4 µM (inactive)
17,O=c1c(-c2ccccc2)nc2cnc(N3CCOCC3)nc2n1-c1ccccc1,> 20 µM (inactive)
18,CN(C)Cc1ccccc1-c1nccc(NCc2cccs2)n1,> 20 µM (inactive)
19,COc1cccc(Nc2ncc3nc(C)c(=O)n(CCc4ccccc4)c3n2)c1,> 20 µM (inactive)
20,COc1ccc2[nH]cc(CCNc3nc(-c4ccc(C(=O)N(C)C)cc4)nc4ccccc34)c2c1,> 20 µM (inactive)

row,SMILES,Potency
1,CN(C)c1ncc2nc(-c3ccc(F)cc3)c(=O)n(C3CC3)c2n1,> 4 µM (inactive)
2,COc1ccccc1-c1ccc2ncnc(N3CCOCC3)c2c1,> 20 µM (inactive)
3,CN1CCN(c2nc(-c3ccccc3C(F)(F)F)nc3ccccc23)CC1,> 20 µM (inactive)
4,COc1cccc(Nc2ncc3nc(-c4cccs4)c(=O)n(C[C@H]4CCCO4)c3n2)c1,> 4 µM (inactive)
5,COCC(=O)N1CCC2(CC1)CCN(c1ccccn1)CC2,> 20 µM (inactive)
6,Cc1nc2cnc(N3CCNCC3)nc2n(C2CC2)c1=O,> 20 µM (inactive)
7,COc1ccc2[nH]cc(CCNc3ncncc3-c3ccoc3)c2c1,> 20 µM (inactive)
8,N#Cc1cccc(NC(=O)N2CCCC3(CCN(C(=O)c4csnn4)CC3)C2)c1,> 20 µM (inactive)
9,Cc1cnc(CNc2cc(-c3ccc4c(c3)OCO4)ncn2)cn1,> 20 µM (inactive)
10,Cc1nc2cnc(Oc3cccc(Cl)c3)nc2n(C2CC2)c1=O,> 20 µM (inactive)
11,COc1ccc2[nH]cc(CCNc3ccnc(-c4cccc(NS(C)(=O)=O)c4)n3)c2c1,> 20 µM (inactive)
12,COc1ccc(C(=O)N2CCC3(CCCN(c4ccncc4)C3)CC2)cc1,> 20 µM (inactive)
13,Cc1ccccc1-c1nccc(NCc2cccs2)n1,> 20 µM (inactive)
14,Cc1noc(C)c1C(=O)N1CCC2(CC1)CN(c1ccccn1)C2,> 20 µM (inactive)
15,O=C(Oc1ccccc1)N1CCC2(CCCN(c3ccccc3)C2)CC1,> 20 µM (inactive)
16,CC(=O)NCCNc1ncnc2ccc(-c3c(C)noc3C)cc12,> 20 µM (inactive)
17,COCCn1c(=O)c(-c2cccs2)nc2cnc(N3CCOCC3)nc21,> 20 µM (inactive)
18,CN1CCN(c2ncncc2-c2ccccc2Cl)CC1,> 20 µM (inactive)
19,COc1ncc2nc(-c3ccccc3)c(=O)n(C3CC3)c2n1,> 20 µM (inactive)
20,N#Cc1cccc(-c2ccc3ncnc(NCc4ccccc4)c3c2)c1,> 20 µM (inactive)
